Screens deposited in PubChem BioAssay by several laboratories.
In the library only some 1.1% were active in any assay of this set; here they are far more common.
Mtb hypoxia inh: inhibitors of hypoxia-regulated fluorescent reporter in Mycobacterium tuberculosis. M. tuberculosis hypoxia-regulated fluorescent reporter, fluorescence. fluorescence inhibition, % (test concentration not listed). 0.1% of 300,000 active. AID 1159583; in the data active = fluorescence inhibition mostly above about 23%, no sharp cut-off; inactive = mostly below about 17%
PriA SSB inh: inhibitors of Klebsiella pneumoniae PriA binding to SSB C-terminal tail. AlphaScreen SSBct-PriA binding, biotinylated peptide. inhibition, % at 33 µM. 0.6% of 430,000 active; in the data active = inhibition mostly above about 37%, no sharp cut-off; inactive = mostly below about 20%;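 note: plate controls were negative control peptide for no effect and reference peptide for full effect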
Sa RN4220 lethal: kills Staphylococcus aureus RN4220; S. aureus RN4220 growth, OD600, 16 h; inhibition, % (concentration not given with the values); 0.33% of 330,000 active; in the data active = inhibition above about 85%;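 note: plate controls were untreated cells for no effect and reference antibiotic for full effect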
ugtP null kill: compounds lethal to S. aureus RN4220 ugtP deletion mutant; OD600 growth, 16 h; growth inhibition, % (no concentration beside the values); 0.54% of 330,000 active; AID 1259309; in the data active = growth inhibition above about 68%;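 note: plate controls were untreated wells for no effect and antibiotic for full effect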
Starred values were filed as active, the others as inactive; i = inactive; x = no result given; + = active, no number; ! = not active in a repeat.

SMILES	Mtb hypoxia inh	PriA SSB inh	Sa RN4220 lethal	ugtP null kill
COc1ccc(Nc2oc(COc3ccc(Cl)cc3)nc2C#N)cc1	8.7	41.4*	1.1	-5.2
Nc1c(Cl)ncnc1N/N=C/c1cccnc1	x	i	x	x
Cc1cc(C(=O)NC[C@](C)(O)c2ccc(-c3ccccc3)cc2)no1	x	-13.0	x	x
O=c1ccc(-c2nc(C3CC3)no2)cn1Cc1cc(=O)n2ccccc2n1	x	-9.0	x	x
COc1ccc(NC(=O)c2ccc(=O)n(Cc3ccccc3F)c2)cc1OC	x	-1.0	x	x
CN1c2ccsc2C(=NNc2ccc(F)cc2)CS1(=O)=O	-2.7	-9.1	82.7	99.8*
CCCCC(=O)NC(=S)Nc1cc([N+](=O)[O-])ccc1OC	9.9	-9.9	81.5	+
Cc1cc2cc(CNS(=O)(=O)c3ccc4ccccc4c3)ccc2n1C	3.2	28.4	-8.2	-11.3
O=C(/C=C/c1ccco1)NC(=S)Nc1cc(C(F)(F)F)ccc1N1CCOCC1	x	9.2	x	x
O=C(Cc1ccc(Cl)cc1)Oc1cccc2cccnc12	-0.1	-2.8	8.3	89.2*
Cc1ccc(C)c(NC(=O)c2ccccc2O)c1	x	-5.0	-2.1	-9.2
O=C(Nc1ccc(Cl)c([N+](=O)[O-])c1)C(Sc1ccccc1)c1ccccc1 (configuration not stated)	3.4	9.8	85.9*	99.2*
O=C(Nc1ccon1)C1CN(C(=O)c2cnccn2)C1	x	-5.0	x	x
NC(=O)C1CCN(c2nc(N3CCOCC3)nc(N3CCOCC3)n2)CC1	x	-12.0	x	x
O=C(Nc1nc(-c2ccccn2)cs1)c1ccc(F)cc1	x	106.9*	x	x
Brc1ccc(-c2nnc3sc(-c4ccccn4)nn23)cc1	x	49.5	x	x
O=C(NN=Cc1cccc(F)c1)c1c(O)c2ccccc2[nH]c1=O	-2.2	-12.5	99.4*	100.1*
C/C=C(/C)C(=O)O[C@@H]1c2c(ccc3ccc(=O)oc23)O[C@@H]1C(C)(C)OC(C)=O	x	-6.0	x	x
COc1ccc(/C=C2\SC(=N)NC2=O)cc1Cl	x	4.7	x	x
FC(F)(F)c1nc(SCc2ccc(Cl)cc2Cl)n[nH]1	0.1	-15.0	81.0	82.8*
O=S(=O)(c1ccccc1)C1CCN(S(=O)(=O)/C=C/c2ccccc2)CC1	x	-10.0	x	x
O=S(=O)(Nc1ccc(-c2ccc3nncn3n2)cc1)c1ccccc1F	9.3	-20.0	7.7	-3.5
CSc1ccc(CNC(=O)c2ccc3nncn3c2)cc1	x	-6.0	x	x
CN(C)S(=O)(=O)c1ccc(C(=O)NCCn2ncc3c(=O)n(Cc4cccc([N+](=O)[O-])c4)cnc32)cc1	x	1.0	x	x
COc1cn(CC(=O)NCc2ccccc2Cl)c(CN2CCN(C(=O)c3ccco3)CC2)cc1=O	x	-1.0	x	x
SMILES	Mtb hypoxia inh	PriA SSB inh	Sa RN4220 lethal	ugtP null kill
Cc1ccc(-c2ccc(=O)n(CCNC(=O)Nc3cccc(C)c3)n2)cc1	x	-16.0	x	x
O=C(Nc1cccs1)N1CCCC(Cc2nc(-c3cnccn3)no2)C1 (configuration not stated)	x	-4.0	x	x
COc1ccc(-n2c(-c3ccc(F)cc3)cnc2SCC(=O)NCc2ccco2)cc1	2.6	49.3*	3.7	-7.0
Nc1ccc(N2CCCCC2)cc1N1CCCCC1	x	63.1*	30.5	-8.0
NS(=O)(=O)c1ccc(NC(=S)NC(=O)/C=C/c2cccs2)cc1	0.2	-5.5	83.4	+
O=C(Cn1cnc2c(sc3cccc(Cl)c32)c1=O)Nc1ccc2c(c1)OCO2	x	-9.0	x	x
Cc1ccc(-c2csc(-c3c[nH]c4ccccc34)n2)c(C)c1	x	1.9	-7.1	94.7*
Cc1c(CC(=O)N[C@@H](C)C(=O)O)c(=O)oc2c(C)c3occ(-c4ccccc4)c3cc12	-3.0	10.0	93.8*	99.8*
CCOc1ccccc1NC(=O)CSc1nnc(-c2ccco2)n1Cc1ccco1	-1.1	-2.9	-2.2	6.3
CC(C)n1nnc(-c2ccc(C(=O)Nc3nc(-c4ccccn4)cs3)cc2)n1	x	74.4*	x	x
COc1cc(CNc2ccc(C(=O)O)cc2)cc(Br)c1OCC(=O)NC(C)(C)C	8.4	-5.5	6.2	3.6
CC(C)=CCc1c(O)cc(O)c2c(=O)c3c(CC=C(C)C)c(O)ccc3oc12	x	9.5	100.4*	100.5*
Fc1ccc(N2CCN(C3=Nc4cccc5cccc3c45)CC2)cc1	13.7	43.6*	8.7	-4.0
CCOc1ccc2c(c1)C(C)=CC(C)(C)N2C(=O)Nc1ccccc1	9.5	44.3*	6.2	8.7
CC(NCc1cccc(Cl)c1Cl)C(O)c1ccccc1 (configuration not stated)	10.9	116.3*	4.3	2.6
CC(=O)C(=NNc1ccc(Cl)cc1Cl)Sc1cccc2cccnc12	8.0	72.7*	5.7	85.0*
O=C(NCC(c1cccc2ccccc12)N1CCCC1)C(=O)Nc1ccc2c(c1)OCCO2 (configuration not stated)	x	48.0*	x	x
Cn1nc([C@H]2CCCN(C(=O)c3ccc4nsnc4c3)C2)n(-c2ccccc2)c1=O	x	2.0	x	x
N#Cc1nc(COc2ccccc2)oc1N1CCCC1	0.4	13.7	8.0	6.3
Cc1cccc(C(=O)NN=C2CS(=O)(=O)N(C)c3ccsc32)c1	-4.3	-0.2	3.0	1.9
O=C(c1ccc2c(c1)OCO2)N(CCc1cccs1)C1CCOCC1	x	3.0	x	x
CC1CCCCN1S(=O)(=O)c1ccc(C(=O)Nc2nnc(-c3ccccc3Cl)o2)cc1 (configuration not stated)	-5.0	-9.5	97.8*	98.1*
N#Cc1nc(COc2ccc(F)cc2)oc1N1CCCCCC1	x	110.9*	x	x
CCCCn1c(NS(=O)(=O)c2ccc(F)cc2)c(S(=O)(=O)c2ccc(C)cc2)c2nc3ccccc3nc21	x	56.0*	x	x
C=CCn1c(N)c(C(=O)Nc2ccccc2OC)sc1=S	3.7	-2.6	6.7	-2.7
SMILES	Mtb hypoxia inh	PriA SSB inh	Sa RN4220 lethal	ugtP null kill
Fc1ccc(C[n+]2csc3ccccc32)cc1	x	2.3	x	x
C=CCn1c(-c2ccccc2)cnc1SCC(=O)NC	x	-9.0	x	x
Brc1ccc2[nH]c3c(N4CCc5ccccc5C4)ncnc3c2c1	-4.2	-7.6	72.1	97.1*
Cc1cc(/C=C2\Sc3ccccc3N2C)cc(C)[n+]1CC1CCCO1 (configuration not stated)	x	x	100.2*	100.6*
O=C(NCc1ccccn1)c1ccc(S(=O)(=O)NC2CCCC2)cc1	x	-15.0	x	x
N#Cc1nc(COc2ccc(Br)cc2)oc1N1CCCC1	x	50.8*	11.5	14.5
COc1ccc(C2C(C#N)=C(N)Oc3n[nH]c(-c4ccccn4)c32)c(OC)c1OC (configuration not stated)	7.5	69.7*	-9.0	-6.2
CCCCCCCC#Cc1ccccc1C=NS(=O)c1ccc(C)cc1 (configuration not stated)	4.7	-45.2	-2.4	98.5*
COc1ccc(-c2nc(CSCC(=O)N3CCC4(CC3)OCCO4)c(C)o2)cc1OC	-5.1	0.3	-3.5	-2.6
C(=Nc1ccccc1)c1ccc[nH]1	3.3	-10.4	3.4	-2.4
CC(=O)N1CCC(CN2CCOCC2)CC1	x	2.0	x	x
Cc1onc(-c2ccccc2)c1C(=O)NC(=S)NNC(=O)c1ccc(O)cc1O	10.6	31.3	47.1	-22.1
S=c1[nH]nc(-c2cc(-c3ccccc3)n[nH]2)n1N=Cc1ccc(Br)s1	0.0	3.5	-20.4	-14.2
Cc1ccc(C)c2sc(N3CCN(C(=O)COc4ccc(Cl)cc4Cl)CC3)nc12	x	-9.0	x	x
COc1ccc(Nc2ccc(S(=O)(=O)N3CCCCC3)cc2[N+](=O)[O-])cc1Cl	5.5	49.3*	9.7	4.1
